Measured values published in PubChem BioAssay (NCATS).
Values joined by “and” are separate entries in the source; they are usually repeats but may differ in a detail not shown here. Identical values can stand only once. Records with an inconclusive call do not appear. Active and inactive are the calls of the source. Unless noted, calls come from the whole dose curve; as a rule, active = well fitted curve in the direction sought with a large enough effect; inconclusive = small, poorly fitted or top-dose-only effect, or another doubt; inactive = no such curve, though single readings can be large; an effect the other way counts as inactive or inconclusive.

Columns and labels:
[1] = target: DNA repair nuclease/redox regulator APEX1 (Homo sapiens) (UniProt P27695); test: qHTS Validation Assay for Inhibitors of the Human Apurinic/apyrimidinic Endonuclease 1 (APE1) (AID 1705;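 note: TAMRA fluorescence gain over two minutes as APE1 cuts a quenched THF abasic duplex; % is set by controls: 0 for no effect and ±100 for the full control effect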)
Sequence of DNA repair nuclease/redox regulator APEX1 (Homo sapiens) (P27695 whole entry, looked up): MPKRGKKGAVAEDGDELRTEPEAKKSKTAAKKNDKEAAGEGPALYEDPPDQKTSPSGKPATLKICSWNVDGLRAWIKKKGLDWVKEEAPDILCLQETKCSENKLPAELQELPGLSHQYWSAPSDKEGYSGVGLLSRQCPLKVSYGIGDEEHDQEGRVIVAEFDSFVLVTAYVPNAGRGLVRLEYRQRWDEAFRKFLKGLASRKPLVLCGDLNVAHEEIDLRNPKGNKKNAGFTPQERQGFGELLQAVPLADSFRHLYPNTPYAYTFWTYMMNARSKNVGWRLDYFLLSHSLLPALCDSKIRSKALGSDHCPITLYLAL
Method in brief: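 Activity read as rising fluorescence (598 nm emission, 525 nm excitation) from incision of a TAMRA/BHQ-2 duplex carrying a THF abasic site (50 nM). Compound and enzyme sat 15 min at RT before substrate start; signal change between first and third 60-s reads.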

[2] = target: Endonuclease 4 (Escherichia coli (strain K12)) (UniProt P0A6C1); test: Counterscreen for APE1 Inhibitors: qHTS Validation Assay for Inhibitors of Endonuclease IV (AID 1708); note: % is set by controls: 0 for no effect and ±100 for the full control effect
Method in brief: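 Conditions: 2 nM enzyme, 50 nM TAMRA/BHQ-2 substrate, pH 7.5 Tris buffer with 2 mM MgCl2, RT. Compound preincubation 15 min; readout three fluorescence reads 60 s apart, third-minus-first.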

[3] = qHTS for differential inhibitors of proliferation of Plasmodium falciparum line 7G8 (AID 1815);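 note: parasite growth measured after three days of incubation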; note: potency is the fitted concentration of half-maximal effect;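 for activity change, negative = inhibition: plate controls were vehicle wells for no effect and reference inhibitor wells for full effect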
[4] = qHTS for differential inhibitors of proliferation of Plasmodium falciparum line GB4 (AID 1816); conditions: Potency: Plasmodium falciparum GB4 proliferation inhibition;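 note: parasite growth measured after 72 h incubation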; note: potency is the fitted concentration of half-maximal effect;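 for activity change, negative = inhibition: 0% = vehicle DMSO and -100% = reference inhibitor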
[5] = qHTS for differential inhibitors of proliferation of Plasmodium falciparum line W2 (AID 1883); conditions: Potency: Plasmodium falciparum W2 proliferation inhibition;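 note: parasites grown with compound for 72 h before lysis and staining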; note: potency is the fitted concentration of half-maximal effect;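 for activity change, negative = inhibition: 0% = vehicle wells and -100% = control inhibitor wells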
[6] = qHTS for differential inhibitors of proliferation of Plasmodium falciparum line HB3 (AID 1886); conditions: Potency: Plasmodium falciparum HB3 proliferation inhibition;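 note: parasites grown with compound for 72 h before SYBR Green readout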; note: potency is the fitted concentration of half-maximal effect;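 for activity change, negative = inhibition: plate controls were vehicle for no effect and reference inhibitor for full effect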
[7] = target: Ferritin light chain (Equus caballus) (UniProt P02791); test: qHTS Validation Assay for Identification of Novel General Anesthetics (AID 2323); note: % is set by controls: 0 for no effect and ±100 for the full control effect
Sequence of Ferritin light chain (Equus caballus) (P02791 2-175 limits assumed): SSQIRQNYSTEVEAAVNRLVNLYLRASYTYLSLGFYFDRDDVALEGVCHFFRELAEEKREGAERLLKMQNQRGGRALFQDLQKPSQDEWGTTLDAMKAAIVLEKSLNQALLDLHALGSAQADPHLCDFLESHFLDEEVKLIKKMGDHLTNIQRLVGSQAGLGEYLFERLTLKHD
Method in brief: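 Competitive displacement of the profluorescent anesthetic 1-AMA (50% saturated, PBS) from 10 uM apoferritin, 10 min, room temperature. Activity is normalized 380/535 nm fluorescence; concentration-response fitted with a four-parameter Hill equation.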

[8] = target: ATP-dependent DNA helicase Q1 (Homo sapiens) (UniProt P46063); test: qHTS Validation Assay for Inhibitors of RecQ-Like Dna Helicase 1 (RECQ1) (AID 2353);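 note: plate controls were DMSO vehicle for no effect and enzyme-free control for full effect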
Sequence of ATP-dependent DNA helicase Q1 (Homo sapiens) (P46063 whole entry, looked up): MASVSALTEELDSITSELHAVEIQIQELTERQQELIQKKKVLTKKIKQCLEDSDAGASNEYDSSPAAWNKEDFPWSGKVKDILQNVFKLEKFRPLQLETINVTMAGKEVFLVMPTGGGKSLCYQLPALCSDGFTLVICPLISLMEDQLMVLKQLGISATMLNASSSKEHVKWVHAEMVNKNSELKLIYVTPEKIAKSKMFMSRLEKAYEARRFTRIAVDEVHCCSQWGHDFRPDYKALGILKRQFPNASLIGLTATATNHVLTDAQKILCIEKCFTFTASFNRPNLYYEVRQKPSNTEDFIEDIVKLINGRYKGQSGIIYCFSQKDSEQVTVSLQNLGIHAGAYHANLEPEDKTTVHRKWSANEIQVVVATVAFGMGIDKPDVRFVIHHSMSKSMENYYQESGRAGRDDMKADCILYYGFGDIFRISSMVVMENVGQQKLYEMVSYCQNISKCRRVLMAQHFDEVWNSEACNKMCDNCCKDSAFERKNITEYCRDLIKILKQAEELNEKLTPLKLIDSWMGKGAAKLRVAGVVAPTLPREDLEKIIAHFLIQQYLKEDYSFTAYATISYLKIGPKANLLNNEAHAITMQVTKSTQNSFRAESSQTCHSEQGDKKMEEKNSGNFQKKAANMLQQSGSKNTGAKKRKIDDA
Method in brief: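 RECQ1T1 50 nM; forked duplex (20 bp + 30-nt ss tails) 200 nM, ATP 2 mM final; pH 8.0, 2 mM MgCl2, 2.5 ug/ml poly(dI-dC); 15 min compound preincubation; discontinuous kinetic read over 2 h at RT.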

[9] = Cytometric Cell-Based qHTS for Inhibitors of the mTORC1 Signaling Pathway in MEF (Tsc2-/-, p53-/-) Cells (AID 2660);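 note: Tsc2 and p53 null MEFs carrying empty vector with compound for 24 h; percent of cells above a phospho-rpS6 to PI ratio cutoff in each well; plate controls were DMSO for no effect and rapamycin for full effect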
Method in brief: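 Percent of cells positive for normalized phospho-S6 staining is reported, with the cutoff set from rapamycin (7.5 nM) versus DMSO wells. Tsc2-/-, p53-/- MEFs received compound for 24 hrs.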

[10] = High Content Imaging Cell-Based qHTS for Inhibitors of the mTORC1 Signaling Pathway in MEF (Tsc2-/-, p53-/-) Cells (AID 2666);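 note: percent of cells scored positive for phospho-rpS6 Ser235/236 immunostaining by imaging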
Method in brief: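 MEF Tsc2-/- p53-/- (empty vector), DMEM/10% FBS; cpd 24 h 37 °C; PFA fix, Alexa-488 p-rpS6 S235/236 Ab, Hoechst; imaged; rapamycin-defined inhibition; % positive cells/well.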

[11] = High Content Imaging Cell-Based qHTS for Inhibitors of the mTORC1 Signaling Pathway in MEF Cells (AID 2667); note: potency is the fitted concentration of half-maximal effect;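 for activity change, negative = inhibition: Tsc2-/- p53-/- MEFs stably re-expressing wild-type Tsc2 exposed 24 h; plate controls were DMSO wells for no effect and rapamycin control wells for full effect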
Method in brief: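 Read-out is the share of phospho-rpS6-positive cells per well, from Hoechst-normalized Alexa-488 Ser235/236 staining imaged on IN Cell. Cells: WT Tsc2-expressing Tsc2-/-, p53-/- MEFs exposed to compound for 24 hrs.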

[12] = qHTS Assay for Lipid Storage Modulators (AID 1519; calls by dose curve; for activity change, negative = inhibition: % is set by controls: 0 for no effect and ±100 for the full control effect); conditions: Drosophila S3 cells, BODIPY lipid droplet/cell ratio, laser cytometry, cells loaded with oleic acid
Method in brief: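 Cells seeded at 5,000 per well were treated with compounds over a concentration series and loaded with oleic acid (400 uM, as added). Lipid droplet fluorescence (488 nm excitation, 500-530 nm channel) was read by laser-scanning cytometry and normalized to 20 uM Triacsin C.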

[13] = qHTS for differential inhibitors of proliferation of Plasmodium falciparum line 3D7 (AID 1876); note: potency is the fitted concentration of half-maximal effect
[14] = qHTS for differential inhibitors of proliferation of Plasmodium falciparum line D10 (AID 1877);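 note: parasites grown with compound for 72 h before DNA staining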; note: potency is the fitted concentration of half-maximal effect;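 for activity change, negative = inhibition: plate controls were vehicle wells for no effect and reference inhibitor wells for full effect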
[15] = qHTS for differential inhibitors of proliferation of Plasmodium falciparum line Dd2 (AID 1882); conditions: Potency: Plasmodium falciparum Dd2 proliferation inhibition; note: nearly all actives have a fitted effect of over 65% in size; note: potency is the fitted concentration of half-maximal effect;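 for activity change, negative = inhibition: plate controls were DMSO vehicle for no effect and 0.29 µM artemisinin for full effect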
Method in brief: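 SYBR Green DNA fluorescence (ex 485, em 535 nm) after overnight lysis quantifies parasite growth; compound exposure lasted 72 h at 37 C on infected red cells at 2.5% hematocrit, 0.3% parasitemia (final). Artemisinin 0.29 uM and vehicle wells define normalization.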

[16] = target: RecQ-like DNA helicase BLM (Homo sapiens) (UniProt P54132); test: qHTS Validation Assay for Inhibitors of Bloom's syndrome helicase (BLM) (AID 2364);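 for activity change, negative = inhibition: plate controls were DMSO vehicle for no effect and enzyme-free control for full effect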
Sequence of RecQ-like DNA helicase BLM (Homo sapiens) (P54132 whole entry, looked up): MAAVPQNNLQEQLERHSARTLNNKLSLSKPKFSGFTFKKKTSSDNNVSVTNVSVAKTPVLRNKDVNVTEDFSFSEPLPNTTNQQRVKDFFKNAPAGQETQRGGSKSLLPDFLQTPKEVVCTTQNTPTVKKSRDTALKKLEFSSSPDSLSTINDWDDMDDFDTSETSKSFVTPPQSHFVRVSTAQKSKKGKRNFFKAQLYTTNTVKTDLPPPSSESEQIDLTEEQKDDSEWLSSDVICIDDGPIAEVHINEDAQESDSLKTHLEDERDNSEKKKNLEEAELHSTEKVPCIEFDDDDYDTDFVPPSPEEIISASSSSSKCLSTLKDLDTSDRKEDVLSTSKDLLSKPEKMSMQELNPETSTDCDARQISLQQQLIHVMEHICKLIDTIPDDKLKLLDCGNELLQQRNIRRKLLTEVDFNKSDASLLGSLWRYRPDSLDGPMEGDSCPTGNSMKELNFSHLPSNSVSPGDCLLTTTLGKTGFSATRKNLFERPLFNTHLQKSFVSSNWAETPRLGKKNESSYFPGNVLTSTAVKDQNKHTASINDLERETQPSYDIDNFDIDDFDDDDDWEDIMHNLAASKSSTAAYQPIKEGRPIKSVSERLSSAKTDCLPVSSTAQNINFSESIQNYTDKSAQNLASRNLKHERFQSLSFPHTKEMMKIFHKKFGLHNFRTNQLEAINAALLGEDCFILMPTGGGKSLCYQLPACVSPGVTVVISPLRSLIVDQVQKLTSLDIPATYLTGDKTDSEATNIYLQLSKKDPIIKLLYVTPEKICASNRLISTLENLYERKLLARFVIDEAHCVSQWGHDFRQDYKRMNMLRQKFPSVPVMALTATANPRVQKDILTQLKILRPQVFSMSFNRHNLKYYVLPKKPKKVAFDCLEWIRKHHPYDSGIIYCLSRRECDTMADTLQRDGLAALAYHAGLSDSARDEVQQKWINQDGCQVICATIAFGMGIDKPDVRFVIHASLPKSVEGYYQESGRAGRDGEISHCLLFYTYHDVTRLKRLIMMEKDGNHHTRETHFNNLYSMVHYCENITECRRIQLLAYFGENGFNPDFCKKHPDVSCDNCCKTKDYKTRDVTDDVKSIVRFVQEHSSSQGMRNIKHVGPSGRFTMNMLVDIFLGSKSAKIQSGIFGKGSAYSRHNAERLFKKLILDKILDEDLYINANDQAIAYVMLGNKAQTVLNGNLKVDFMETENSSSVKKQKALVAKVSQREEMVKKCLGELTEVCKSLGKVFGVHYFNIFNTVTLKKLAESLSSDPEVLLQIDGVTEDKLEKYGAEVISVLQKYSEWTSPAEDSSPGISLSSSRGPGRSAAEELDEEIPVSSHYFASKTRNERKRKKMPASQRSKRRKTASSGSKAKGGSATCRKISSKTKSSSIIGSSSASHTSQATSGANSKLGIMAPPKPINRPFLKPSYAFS
Method in brief: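 50 nM BLM preincubated 15 min at room temperature with compound in pH 8.0 Tris buffer containing 2.5 ug/ml poly(dI-dC); started with 200 nM TAMRA/BHQ-2 forked duplex and 2 mM ATP (final). Unwinding read as TAMRA fluorescence increase, two reads 2 h apart.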

[17] = Counterscreen for APE1 Inhibitors: Fluorescent Dye Displacement Validation Assay (AID 1707); note: potency is the fitted concentration of half-maximal effect;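 for activity change, negative = inhibition: plate controls were ThO with dsDNA and no compound for no effect and ThO without dsDNA for full effect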
Method in brief: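 Loss of Thiazole Orange fluorescence marks promiscuous DNA binders. The dye (250 nM) is mixed with 50 nM abasic-site dsDNA in pH7.5 Tris buffer containing MgCl2, then compounds are added and emission is read once.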

[18] = qHTS Assay for Modulators of Human Peripheral Myelin Protein 22 (PMP22) Expression/Activity (AID 1967; active = well fitted curve in the direction sought with a large enough effect in the signal ratio; the % refers to the signal ratio;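 note: 0% = untreated cells and 100% end not stated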)
Method in brief: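 Readout is the corrected green/red luminescence ratio after 24 h compound exposure, normalised to untreated cells (0%). Engineered MSC80 mouse Schwann cells express green luciferase from the mouse Pmp22 promoter and red luciferase from EF-alpha as internal control.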

[19] = qHTS Assay for Identification of Small Molecule Inducers of Hypoxia Response (AID 2120; active = well fitted curve in the direction sought with a large enough effect in the signal ratio, with a control signal flat, not every such curve was filed as active; the % refers to the signal ratio; note: 0% is about no effect)
Method in brief: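 Cell-based qHTS for reporter induction: hypoxia response element controlled beta-lactamase in ME-180 cells. Compounds incubated 17 h at 37 degrees C; activity from blue/green (460/530 nm) ratio, inducers ranked by AC50.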

[20] = measured here: cell count channel max response
[21] = measured here: lipid channel max response

Cn1ccc2cc3c(cc21)CCN3C(=O)Nc1cccnc1
inactive: Potency [1] | Potency [2] | Potency [7] | Potency [8] | outcome [9] | Potency [10] | Potency [11]
active: Potency [3] 10 µM | Potency [4] 11.2 µM | Potency [5] 10 µM | Potency [6] 12.6 µM

CCCNCC(O)COc1ccccc1C(=O)CCc1ccccc1 (stereo unspecified)
8.1% and 22.1%: max response [12, 20]
inactive: activity change, negative = inhibition ([12]; at 57.5 µM (top of the series)) 6.61% and -1.46% | Potency [1] | Potency [7] | Potency [8] | Potency [16] | outcome [9] | Potency [10]
14% and 22.1%: max response [12, 21]
active: Potency [4] 0.355 µM | Potency [13] 0.891 µM | Potency [14] 2.24 µM | Potency [15] 1 µM | Potency [5] 0.316 µM | Potency [6] 1 µM | Potency [11] 16.5 µM

COc1ccc(CCN(C)CCCC(C#N)(c2ccc(OC)c(OC)c2)C(C)C)cc1OC (stereo unspecified)
inactive: Potency [1] | Potency [17] | Potency [7] | Potency [8] | outcome [16] | outcome [9] | Potency [10]

O=C(Nc1ccc([N+](=O)[O-])cc1Cl)c1cc(Cl)ccc1O
active: Potency [17] 3.98 µM | Potency [3] 1 µM | Potency [4] 0.708 µM | Potency [13] 0.794 µM | Potency [14] 1 µM | Potency [15] 1.41 µM | Potency [5] 0.794 µM | Potency [6] 0.794 µM | Potency [11] 2.07 µM
inactive: Potency [1] | Potency [8] | outcome [9] | Potency [10]

Cc1ccccc1N1C(=O)c2cc(S(N)(=O)=O)c(Cl)cc2NC1C (stereo unspecified)
11.3% and 51.4%: max response [12, 20]
18.3% and 52%: max response [12, 21]
inactive: activity change, negative = inhibition ([12]; at 57.5 µM (top of the series)) 5.05% and -0.764% | Potency [1] | Potency [4] | Potency [13] | Potency [14] | Potency [15] | Potency [6] | Potency [7] | Potency [8] | outcome [9] | Potency [10] | Potency [11]

O=c1c(O)c(-c2ccc(O)c(O)c2)oc2cc(O)cc(O)c12
inactive: Potency [2] | outcome [9] | Potency [10] | Potency [11]

COc1cc2c(c(OC)c1OC)-c1ccc(OC)c(=O)cc1[C@@H](NC(C)=O)CC2
inactive: Potency [1] | Potency [18] | outcome [19] | Potency [8] | Potency [16] | outcome [9] | Potency [10] | Potency [11]

CCN1CCCC1CNC(=O)c1cc(S(=O)(=O)CC)c(N)cc1OC (stereo unspecified)
inactive: outcome [9] | Potency [10] | Potency [11]

CC(C)Cc1ccc(C(C)C(=O)O)cc1 (stereo unspecified)
inactive: Potency [1] | Potency [4] | Potency [13] | Potency [14] | Potency [15] | Potency [5] | Potency [6] | Potency [7] | Potency [8] | outcome [9] | Potency [10] | Potency [11]

COc1cc2nc(N3CCN(C(=O)c4ccco4)CC3)nc(N)c2cc1OC
active: Potency [3] 7.94 µM | Potency [4] 12.6 µM | Potency [13] 8.91 µM | Potency [14] 10 µM | Potency [15] 7.94 µM | Potency [5] 5.01 µM | Potency [6] 10 µM
inactive: Potency [1] | Potency [7] | Potency [8] | Potency [16] | outcome [9] | Potency [10]

Cn1c(=O)c2[nH]cnc2n(C)c1=O
inactive: Potency [1] | Potency [2] | Potency [3] | Potency [4] | Potency [13] | Potency [14] | Potency [15] | Potency [5] | Potency [6] | Potency [8] | Potency [16] | outcome [9] | Potency [10] | Potency [11]

CN(C)C(=O)C(CCN1CCC(O)(c2ccc(Cl)cc2)CC1)(c1ccccc1)c1ccccc1
inactive: Potency [1] | Potency [17] | Potency [8]

CC(COc1ccccc1)N(CCCl)Cc1ccccc1 (stereo unspecified)
23.2%: max response [12, 21]
11.9%: max response [12, 20]
inactive: activity change, negative = inhibition ([12]; at 57.5 µM (top of the series)) 6.18% | Potency [1] | Potency [8] | Potency [16] | outcome [9] | Potency [10] | Potency [11]

COc1ccc2[nH]cc(CCNC(C)=O)c2c1
inactive: activity change, negative = inhibition ([12]; at 25.7 µM (top of the series)) 1.02% | activity change, negative = inhibition ([12]; at 57.5 µM (top of the series)) 11.3% and -5.62% and 7.48% | Potency [1] | Potency [2] | Potency [3] | Potency [4] | Potency [13] | Potency [14] | Potency [15] | Potency [5] | Potency [6] | Potency [8] | outcome [9] | Potency [10] | Potency [11]

OCCN(CCO)c1nc(N2CCCCC2)c2nc(N(CCO)CCO)nc(N3CCCCC3)c2n1
inactive: activity change, negative = inhibition ([12]; at 25.7 µM (top of the series)) -0.0376% | Potency [2] | Potency [8] | outcome [9] | Potency [10] | Potency [11]
active: Potency [3] 2 µM | Potency [4] 2.82 µM | Potency [13] 3.98 µM | Potency [14] 7.94 µM | Potency [15] 6.31 µM | Potency [5] 2.82 µM | Potency [6] 3.55 µM
-18.6%: max response [12, 20]
-17.7%: max response [12, 21]

O=C1Cc2cc(CCN3CCN(c4nsc5ccccc45)CC3)c(Cl)cc2N1
inactive: Potency [10] | Potency [11]

Cc1ccc(-c2cc(C(F)(F)F)nn2-c2ccc(S(N)(=O)=O)cc2)cc1
inactive: activity change, negative = inhibition ([12]; at 57.5 µM (top of the series)) 7.63% | outcome [19]
30%: max response [12, 21]
18.8%: max response [12, 20]

CC[N+](CC)(CC)CCOc1cccc(OCC[N+](CC)(CC)CC)c1OCC[N+](CC)(CC)CC
inactive: Potency [1] | Potency [3] | Potency [4] | Potency [13] | Potency [14] | Potency [15] | Potency [5] | Potency [6] | Potency [8] | Potency [16] | outcome [9] | Potency [10] | Potency [11]

C[C@H]1c2cccc(O)c2C(O)=C2C(=O)[C@]3(O)C(O)=C(C(N)=O)C(=O)[C@@H](N(C)C)[C@@H]3[C@@H](O)[C@@H]21
inactive: outcome [9] | Potency [10] | Potency [11]

COc1ccccc1N1CCN(CC(O)COc2cccc3ccccc23)CC1 (stereo unspecified)
-17.8%: max response [12, 20]
inactive: activity change, negative = inhibition ([12]; at 57.5 µM (top of the series)) 0.0402% | Potency [1] | Potency [7] | Potency [8] | Potency [16] | Potency [10]
active: Potency [3] 11.2 µM | Potency [4] 14.1 µM | Potency [5] 10 µM | Potency [6] 12.6 µM
-14.9%: max response [12, 21]
